# Experimental data published in PubChem BioAssay.
# Active and inactive are the calls of the source.
# Key:
# [1] = binders of probe aFSTL3 on microarray, primary screen, stem cell growth factor project, biochemical, small-molecule microarray, fluorescence 635/667 (AID 1064); conditions: higher = more signal;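 also: measures binding of the biotinylated anti-FSTL3 antibody to printed compounds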
# [2] = binders from COS7 lysate, DM2A8 probe, primary screen, torsin A project, cell lysate, small-molecule microarray, fluorescence 635/667 (AID 1065); conditions: higher = more signal, COS7 lysate expressing mutant human TOR1A
# [3] = binders of probe aFGF2 on microarray, primary screen, stem cell growth factor project, biochemical, small-molecule microarray, fluorescence 635/667 (AID 1067); conditions: higher = more signal;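 also: measures binding of biotinylated aFGF2 protein to printed compounds on slides; z-score merges feature fluorescence and signal-to-noise across triplicate slides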
# [4] = binders of probe aFGF10 on microarray, primary screen, stem cell growth factor project, biochemical, small-molecule microarray, fluorescence 635/667 (AID 1071); conditions: higher = more signal;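 also: score merges 667 nm spot intensity and signal to noise from triplicate slides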
# [5] = biological target: Neurogenic locus notch homolog protein 2 (Homo sapiens) (UniProt Q04721); assay: Notch2 binders on small-molecule microarrays, primary screen, biochemical, small-molecule microarray, 635 nm fluorescence, stem cell growth factors (AID 1073); conditions: Notch2 binding, higher = more signal
# [6] = biological target: Pro-neuregulin-1, membrane-bound isoform (Homo sapiens) (UniProt Q02297); assay: NRG1 binders on small-molecule microarrays, primary screen, psychiatric disease protein project, biochemical, small-molecule microarray, fluorescence 635/667 (AID 1075); conditions: NRG1 binding, 635 nm fluorescence, higher = more signal;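 also: score combines 667 nm spot fluorescence with signal to noise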
# [7] = system: Neuregulin-1 EGF-like domain; assay: binders of neuregulin-1 EGF-like domain, primary screen, biochemical, small-molecule microarray, 635 nm fluorescence (AID 1081); conditions: small-molecule microarray binding, higher = more signal;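 also: binding of the protein to compounds printed on small-molecule microarray slides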
# [8] = FRG1 promoter luciferase signal modulators, primary screen, FRG1 inhibition for FSHD, cell-based, C2C12 myotubes, firefly/Renilla luciferase, luminescence (AID 1084); conditions: higher = more signal, called active from +8 up or from −8 down
# [9] = binders of probe aFST on microarray, primary screen, stem cell growth factor project, biochemical, small-molecule microarray, fluorescence 635/667 (AID 1086); conditions: higher = more signal;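 also: score merges 667 nm fluorescence with signal-to-noise of each printed compound spot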
# [10] = binders of probe aHhip on microarray, primary screen, stem cell growth factor project, biochemical, small-molecule microarray, fluorescence 635/667 (AID 1087); conditions: higher = more signal;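 also: score merges spot fluorescence at 667nm with spot signal to noise ratio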
# [11] = system: PRMT1 (protein arginine N-methyltransferase 1); assay: PRMT1 binders on small-molecule microarrays, primary screen, biochemical, small-molecule microarray, 635 nm fluorescence (AID 1088); conditions: small-molecule microarray binding, higher = more signal;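 also: binding of Prmt1 protein to compounds spotted on small-molecule microarray slides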
# [12] = yeast growth modulation, basal conditions, primary screen, YJM789 clinical isolate, OD600, 24 h (AID 1089);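 also: growth of clinical yeast isolate S. cerevisiae YJM 789 seeded 1000 cells per well; test concentration not given here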; conditions: S. cerevisiae YJM789 growth, higher = more signal, called active from +8 up or from −8 down
# [13] = fission yeast growth modulation, primary screen, strain 972, OD600, 24 h, no modulator (AID 1090);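 also: basal condition with compound alone and no growth modifier present; test concentration not given here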; conditions: S. pombe 972 growth, higher = more signal, called active from +8 up or from −8 down
# [14] = S. cerevisiae growth modulation with rapamycin, primary screen, strain BY4716, OD600, 96 h (AID 1091); conditions: higher = more signal, called active from +8 up or from −8 down; also: test concentration not given here
# [15] = biological target: Torsin-1A-interacting protein 2 (Homo sapiens) (UniProt Q8NFQ8); assay: LULL1 binders on small-molecule microarray, primary screen, cell lysate, human LULL1 lysate, 635/667 nm fluorescence (AID 1092); conditions: hLULL1 lysate binding, 635 nm fluorescence, higher = more signal;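 also: probe is lysate of COS7 cells overexpressing human LULL1; score merges per-feature 667 nm fluorescence with signal-to-noise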
# [16] = E. coli growth modulation, two-sided OD650, primary screen, E. coli filamentation project, strain DRC41, 24 h (AID 1093); conditions: OD650, 24 h, higher = more signal, called active from +8 up or from −8 down;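 also: MC1000 strain lacking acrAB efflux and sulA so SOS filamentation is blocked; test concentration not given here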
# [17] = small-molecule microarray binders of probe aLefty2, primary screen, biochemical, biotinylated probe, 635/667 nm fluorescence (AID 1094); conditions: higher = more signal;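 also: score merges spot fluorescence near 667 nm with spot signal-to-noise ratio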
# [18] = system: Noggin (protein binding on small-molecule microarray); assay: Noggin binders on small-molecule microarray, primary screen, biochemical, 635/667 nm fluorescence (AID 1095); conditions: 635 nm fluorescence, higher = more signal;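 also: score merges 667 nm feature fluorescence with signal to noise over triplicate slides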
# [19] = biological target: Neurogenic locus notch homolog protein 3 (Homo sapiens) (UniProt Q9UM47); assay: NOTCH3 binders on small-molecule microarray, primary screen, biochemical, 635/667 nm fluorescence (AID 1096); conditions: NOTCH3 binding, 635 nm fluorescence, higher = more signal
# [20] = small-molecule microarray binders of probe aEGFR, primary screen, biochemical, biotinylated probe, 635/667 nm fluorescence (AID 1097); conditions: higher = more signal;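 also: probe is a biotinylated anti-EGFR antibody binding compounds printed on slides; score combines fluorescence near 667 nm and signal to noise of each spot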
# Sequence of Pro-neuregulin-1, membrane-bound isoform (Homo sapiens) (Q02297 whole entry, looked up, the tested form may be a part, canonical isoform): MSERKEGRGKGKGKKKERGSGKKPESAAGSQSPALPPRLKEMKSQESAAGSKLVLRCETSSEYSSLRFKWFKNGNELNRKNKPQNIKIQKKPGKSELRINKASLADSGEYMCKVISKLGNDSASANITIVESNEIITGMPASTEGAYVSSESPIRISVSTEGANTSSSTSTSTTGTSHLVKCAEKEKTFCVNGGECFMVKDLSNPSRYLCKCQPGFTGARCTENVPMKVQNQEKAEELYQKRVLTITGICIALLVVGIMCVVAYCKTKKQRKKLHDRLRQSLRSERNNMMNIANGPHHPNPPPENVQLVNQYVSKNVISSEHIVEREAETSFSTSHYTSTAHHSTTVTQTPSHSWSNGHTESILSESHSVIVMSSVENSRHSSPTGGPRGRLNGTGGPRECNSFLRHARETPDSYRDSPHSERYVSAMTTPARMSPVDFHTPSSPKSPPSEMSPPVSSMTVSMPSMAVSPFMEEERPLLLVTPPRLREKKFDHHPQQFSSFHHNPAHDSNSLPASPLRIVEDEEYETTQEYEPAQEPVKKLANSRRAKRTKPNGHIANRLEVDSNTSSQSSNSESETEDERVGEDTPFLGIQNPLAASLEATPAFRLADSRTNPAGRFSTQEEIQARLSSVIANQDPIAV
# Sequence of Neurogenic locus notch homolog protein 2 (Homo sapiens) (Q04721 whole entry, looked up, canonical isoform): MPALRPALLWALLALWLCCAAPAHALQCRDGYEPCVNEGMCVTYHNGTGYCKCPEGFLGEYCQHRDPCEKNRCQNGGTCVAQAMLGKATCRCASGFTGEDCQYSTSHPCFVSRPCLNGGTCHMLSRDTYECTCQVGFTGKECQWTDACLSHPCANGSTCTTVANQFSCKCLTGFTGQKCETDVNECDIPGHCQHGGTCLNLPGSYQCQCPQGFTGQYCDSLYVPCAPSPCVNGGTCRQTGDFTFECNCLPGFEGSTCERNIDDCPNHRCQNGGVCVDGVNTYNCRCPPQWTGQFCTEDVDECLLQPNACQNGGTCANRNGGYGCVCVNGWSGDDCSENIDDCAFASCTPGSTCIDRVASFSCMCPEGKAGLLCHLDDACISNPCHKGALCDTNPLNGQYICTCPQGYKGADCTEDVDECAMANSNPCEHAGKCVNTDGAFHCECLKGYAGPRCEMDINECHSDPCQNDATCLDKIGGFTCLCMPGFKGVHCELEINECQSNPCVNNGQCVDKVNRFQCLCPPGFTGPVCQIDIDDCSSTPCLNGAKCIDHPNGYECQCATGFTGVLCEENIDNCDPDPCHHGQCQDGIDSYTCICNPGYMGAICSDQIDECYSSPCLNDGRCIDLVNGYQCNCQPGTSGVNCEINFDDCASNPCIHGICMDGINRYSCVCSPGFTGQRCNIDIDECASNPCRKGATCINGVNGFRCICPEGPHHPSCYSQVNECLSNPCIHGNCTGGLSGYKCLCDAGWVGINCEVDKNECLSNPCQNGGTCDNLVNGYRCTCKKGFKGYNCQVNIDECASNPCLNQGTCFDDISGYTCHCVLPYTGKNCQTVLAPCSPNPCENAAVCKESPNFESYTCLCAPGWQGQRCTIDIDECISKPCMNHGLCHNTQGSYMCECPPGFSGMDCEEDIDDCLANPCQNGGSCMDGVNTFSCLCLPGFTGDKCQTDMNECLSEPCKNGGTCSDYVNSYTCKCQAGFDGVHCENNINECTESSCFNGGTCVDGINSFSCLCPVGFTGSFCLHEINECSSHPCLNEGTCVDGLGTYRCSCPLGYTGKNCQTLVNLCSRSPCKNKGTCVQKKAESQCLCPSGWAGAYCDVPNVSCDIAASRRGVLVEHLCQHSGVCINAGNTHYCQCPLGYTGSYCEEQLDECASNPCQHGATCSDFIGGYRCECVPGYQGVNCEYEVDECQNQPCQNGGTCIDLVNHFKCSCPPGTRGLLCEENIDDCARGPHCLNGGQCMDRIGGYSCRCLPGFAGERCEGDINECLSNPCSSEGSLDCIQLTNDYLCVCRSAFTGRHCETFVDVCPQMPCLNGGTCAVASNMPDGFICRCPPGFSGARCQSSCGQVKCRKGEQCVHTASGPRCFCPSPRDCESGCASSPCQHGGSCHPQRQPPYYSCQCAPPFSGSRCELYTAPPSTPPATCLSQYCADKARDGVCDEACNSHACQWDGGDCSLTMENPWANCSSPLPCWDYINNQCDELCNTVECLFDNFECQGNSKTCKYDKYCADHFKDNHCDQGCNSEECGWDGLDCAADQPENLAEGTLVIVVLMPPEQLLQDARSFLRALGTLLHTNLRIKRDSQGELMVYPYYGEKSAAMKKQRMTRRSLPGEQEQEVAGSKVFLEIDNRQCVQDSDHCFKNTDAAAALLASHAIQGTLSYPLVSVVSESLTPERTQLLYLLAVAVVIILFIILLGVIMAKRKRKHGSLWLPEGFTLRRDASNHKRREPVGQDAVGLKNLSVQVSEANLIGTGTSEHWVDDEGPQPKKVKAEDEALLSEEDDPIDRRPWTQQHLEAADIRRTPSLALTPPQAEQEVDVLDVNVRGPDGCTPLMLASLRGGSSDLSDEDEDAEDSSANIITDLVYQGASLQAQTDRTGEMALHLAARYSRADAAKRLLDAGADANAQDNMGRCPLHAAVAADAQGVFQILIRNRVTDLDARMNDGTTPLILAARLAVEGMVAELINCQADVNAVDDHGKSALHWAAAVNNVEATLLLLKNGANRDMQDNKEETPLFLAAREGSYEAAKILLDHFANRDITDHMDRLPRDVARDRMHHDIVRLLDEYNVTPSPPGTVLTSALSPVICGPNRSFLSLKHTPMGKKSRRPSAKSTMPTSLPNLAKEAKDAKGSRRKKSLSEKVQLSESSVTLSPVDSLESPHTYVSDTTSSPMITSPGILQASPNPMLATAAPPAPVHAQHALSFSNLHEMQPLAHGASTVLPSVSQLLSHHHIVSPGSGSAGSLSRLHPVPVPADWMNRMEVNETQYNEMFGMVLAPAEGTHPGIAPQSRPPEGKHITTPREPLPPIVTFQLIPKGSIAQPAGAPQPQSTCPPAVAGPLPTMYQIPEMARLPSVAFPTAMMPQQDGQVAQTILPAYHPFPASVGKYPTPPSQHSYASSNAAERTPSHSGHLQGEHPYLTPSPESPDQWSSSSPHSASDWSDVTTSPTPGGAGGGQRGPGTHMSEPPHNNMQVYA
# Sequence of Torsin-1A-interacting protein 2 (Homo sapiens) (Q8NFQ8 whole entry, looked up): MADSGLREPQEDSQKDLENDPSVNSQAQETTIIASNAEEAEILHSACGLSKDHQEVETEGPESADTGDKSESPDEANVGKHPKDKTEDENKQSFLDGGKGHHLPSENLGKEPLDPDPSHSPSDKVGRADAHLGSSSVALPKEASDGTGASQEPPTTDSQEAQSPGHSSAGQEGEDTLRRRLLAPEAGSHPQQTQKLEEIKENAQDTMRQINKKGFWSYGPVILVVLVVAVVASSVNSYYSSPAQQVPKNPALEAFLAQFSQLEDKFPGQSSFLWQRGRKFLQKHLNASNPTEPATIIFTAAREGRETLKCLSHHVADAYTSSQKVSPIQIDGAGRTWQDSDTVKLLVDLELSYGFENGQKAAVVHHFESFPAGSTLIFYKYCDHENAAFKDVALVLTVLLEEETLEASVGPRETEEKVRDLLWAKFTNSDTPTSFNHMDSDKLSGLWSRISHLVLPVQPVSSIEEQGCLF
SMILES,composite z-score [1],composite z-score [2],composite z-score [3],composite z-score [4],composite z-score [5],composite z-score [6],composite z-score [7],z-score [8],composite z-score [9],composite z-score [10],composite z-score [11],z-score [12],z-score [13],z-score [14],composite z-score [15],z-score [16],composite z-score [17],composite z-score [18],composite z-score [19],composite z-score [20]
CO[C@H]1O[C@H](CO)[C@@H](OC(=O)Nc2ccccc2-c2ccccc2)[C@H](OC(=O)Nc2ccccc2-c2ccccc2)[C@@H]1OC(=O)Nc1ccccc1-c1ccccc1,0.0212,0.503,-0.152,1.03,1.1,1.35,1.19,0.722 (inactive),0.807,-0.189,1.54,1.95 (inactive),0.181 (inactive),7.28 (inactive),2.96,1.59 (inactive),-0.0569,0.761,1.08,-0.0757
NC(=O)N1C(=O)C2C(C1=O)C1C=C(CCCO)C2C(C2CC2)N1Cc1cc2c(cc1Br)OCO2 (stereo not given),0.225,-0.13,-0.093,-0.33,-0.191,0.946,0.982,-0.472 (inactive),0.0364,-0.0994,-0.918,-1.07 (inactive),-0.435 (inactive),-1.22 (inactive),1.36,-0.331 (inactive),-0.0778,-0.0543,0.325,-0.13
O=C1C2C=CC(C(O)c3ccc(-c4ccccc4)s3)N(Nc3ccccc3)C2C(=O)N1c1ccccc1 (stereo not given),-0.288,-0.109,0.198,0.44,1.61,2,1.33,-2.89 (inactive),1.62,-0.0618,1.26,-0.307 (inactive),1.63 (inactive),0.355 (inactive),4.34,-0.579 (inactive),0.0711,0.182,1.11,-0.0565
COCCOC(=O)N1C(=O)[C@@]2(c3cc(C#Cc4ccc(OC)cc4)ccc31)[C@H](c1ccc(O)cc1)N1[C@H](c3ccccc3)[C@H](c3ccccc3)OC(=O)[C@H]1[C@@H]2C(=O)Nc1nc2ccccc2s1,-0.304,0.262,-0.0724,0.554,1.29,1.06,1.24,2.63 (inactive),0.251,-0.249,1.56,0.15 (inactive),0.0615 (inactive),0.684 (inactive),2.06,-0.944 (inactive),-0.0376,1.09,1.08,-0.0103
COc1ccc([Si](C)(C)[C@@H]2[C@@H](CC(=O)N3Cc4ccccc4C[C@H]3CO)O[C@]3(C(=O)N(Cc4cccc(N5CCC5=O)c4)c4ccccc43)[C@H]2C)cc1,-0.0762,0.3,-0.07,0.507,0.596,0.592,1.22,-1.07 (inactive),0.113,0.35,1.55,0.0342 (inactive),0.589 (inactive),1.59 (inactive),1.95,-0.509 (inactive),-0.0963,0.954,0.87,0.0227
COC(=O)[C@@]1(Cc2ccc(OC)cc2)[C@H]2c3cc(C(=O)N4CCCC4)n(Cc4nc5ccccc5[nH]4)c3C[C@H]2CN1C(=O)c1ccccc1,1.13,0.572,0.417,1,1.82,2.11,1.14,4.38 (inactive),1.65,-0.229,0.661,-0.0237 (inactive),0.955 (inactive),2.07 (inactive),3.73,0.138 (inactive),0.759,-0.214,1.05,0.225
